SMN2 splice up: increases expression of the SMN2 splice variant; hit rate 2.8% among 210,000; Potency, µM (titrated, usually from 46.1 µM), hits mostly activators; AID 1458; HEK293 SMN2-luciferase splicing reporter, luminescence, 30-36 h; also: nearly all actives have a fitted effect of over 55% in size
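HEK293 cells carry an SMN2 minigene-luciferase reporter in which exon 7 inclusion puts luciferase in frame. Cells were seeded at 2000 cells/well, attached for 10-12 hours, then exposed to compounds for 30-36 hours at 37C before ONE-Glo luminescence.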
Rab9 prom act: Rab9 promoter activation | Potency, µM (highest dose often 9.22 µM), most hits filed as activators | Huh7 Rab9 promoter-luciferase reporter, luminescence, 24 h | hit rate 2.8% among 320,000 | AID 485297; also: nearly all actives have a fitted effect of over 60% in size
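Steps: seed 1500 Huh7 Rab9-luc cells per well, rest 2 h at 37 °C; add compound in DMSO; incubate 24 h; add luciferase reagent, 10 min ambient; read luminescence.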
ELG1 DNA repair: blocks ELG1-dependent DNA repair in HEK293T cells | HEK293T ELG1-luciferase reporter, luminescence, 16 h; DNA damage induced by 5-fluorouridine | Potency, µM (top dose mostly 46.1 µM), hits mostly inhibitors | hit rate 2.3% among 330,000; also: nearly all actives have a fitted effect of over 55% in size
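Step one: seed 2,000 cells per well. Step two: pin-transfer compound or DMSO alongside 5-fluorouridine. Step three: incubate 16 hr, 37 °C, 5% CO2. Step four: add ONE-Glo, wait 30 min, read luminescence.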
ELG1 genotoxic: induces genotoxicity in HEK293T cells with luciferase-tagged ELG1; HEK293T ELG1-luciferase reporter, luminescence, 16 h; Potency, µM (titrated, usually from 46 µM), actives largely listed as activators; hit rate 1.3% among 330,000; AID 504466; also: nearly all actives have a fitted effect of over 60% in size
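HEK293T cells expressing luciferase-tagged ELG1 were exposed to compound or DMSO vehicle for 16 hr at 37 °C and 5% CO2. Luciferase activity was then measured with ONE-Glo after 30 min at room temperature.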
FLuc counter: firefly luciferase modulation, counter-screen for miR-21 project; Potency, µM (titrated, usually from 57.5 µM), most hits filed as inhibitors; AID 588342; hit rate 6.9% among 360,000; purified FLuc, Km substrates, luminescence inhibition; P08659; also: nearly all actives have a fitted effect of over 55% in size
Target sequence (P08659 whole entry, looked up): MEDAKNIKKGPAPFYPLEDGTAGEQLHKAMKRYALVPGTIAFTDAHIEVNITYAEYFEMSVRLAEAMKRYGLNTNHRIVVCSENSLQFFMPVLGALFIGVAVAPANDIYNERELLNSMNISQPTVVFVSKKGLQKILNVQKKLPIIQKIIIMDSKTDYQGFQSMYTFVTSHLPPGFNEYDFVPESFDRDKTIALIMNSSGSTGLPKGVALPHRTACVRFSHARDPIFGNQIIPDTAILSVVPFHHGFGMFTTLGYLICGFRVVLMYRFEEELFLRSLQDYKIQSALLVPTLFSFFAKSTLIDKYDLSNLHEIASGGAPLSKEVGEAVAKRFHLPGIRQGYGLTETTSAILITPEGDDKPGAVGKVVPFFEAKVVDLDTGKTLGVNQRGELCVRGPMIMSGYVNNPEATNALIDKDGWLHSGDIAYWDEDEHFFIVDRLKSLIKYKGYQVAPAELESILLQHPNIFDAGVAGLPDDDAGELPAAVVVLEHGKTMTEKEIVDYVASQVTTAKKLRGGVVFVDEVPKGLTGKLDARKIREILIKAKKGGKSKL
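Purified P. pyralis luciferase, 10 nM final, with Km-level 10 uM D-luciferin and 10 uM ATP in 50 mM Tris acetate pH 7.5, 10 mM Mg acetate, 0.01% Tween-20, 0.05% BSA; 6-point qHTS titration about 60 µM downward; luminescence read.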
NPC1 promoter act: NPC1 promoter activation. Huh7 NPC1 promoter luciferase reporter, 24 h. Potency, µM (top dose mostly 9.22 µM), usual class: activators. hit rate 2.4% among 320,000. AID 485313; also: nearly all actives have a fitted effect of over 60% in size
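Luminescence from an NPC1 promoter-driven luciferase reporter in stably transfected Huh7 cells was measured after 24 h compound treatment at 37 °C, followed by 10 min ambient incubation with luciferase detection reagent.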
A number is an active result; n = inactive; u = inconclusive; x = no result given; [ ] = remark or other dose. Hits are enriched below; roughly 9.4% of the tested compounds scored in any of these assays. Calls follow the shape of the dose curve; as a rule, active = well fitted curve in the direction sought with a large enough effect; inconclusive = small, poorly fitted or top-dose-only effect, or another doubt; inactive = no such curve, though single readings can be large; an effect the other way counts as inactive or inconclusive.

SMILES | SMN2 splice up | Rab9 prom act | ELG1 DNA repair | ELG1 genotoxic | FLuc counter | NPC1 promoter act
COc1ccc(CN=C2NN=C(c3ccccc3)CS2)cc1 | u | u | n | n | 27µM | n
CCOC(=O)O[C@@H](C)OC(=O)[C@@H]1N2C(=O)[C@@H](NC(=O)[C@@H](N)c3ccccc3)[C@H]2SC1(C)C | n | x | x | x | x | x
CCc1ccc(C(=O)Nc2nnn(CC)n2)cc1 | 0.5µM | 0.5µM | u | 1.6µM | 4.3µM | 2µM
CC(C)c1ccc(OCc2ccc(C(=O)NN3CCN(C)CC3)o2)cc1 | 14µM | 2.5µM | u | u | u | 2.2µM
O=C(Cc1ccc(S(=O)(=O)N2CCOCC2)s1)Nc1cc(C(F)(F)F)ccc1N1CCCC1 | x | n | u | n | n | n
CCc1c(C(=O)N/N=C/c2ccsc2)csc1C | n | n | u | n | u | n
CN1/C(=C\C=O)C(C)(C)c2ccccc21 | n | n | n | n | n | n
COc1ccc2[nH]c(=O)c(CN(Cc3ccc4c(c3)OCO4)C(C)=O)cc2c1 | n | n | n | n | n | n
Cc1ccc(NC(=O)Cn2ccn(-c3ccc(F)c(F)c3)c(=O)c2=O)cc1C | x | x | x | x | n | x
Cc1ccc(CN2C(=O)c3oc4ccc(C)cc4c(=O)c3C2c2ccc(O)cc2)cc1 (stereo not drawn) | n | x | x | x | n | x
Cc1cccc2c1-c1sc(C(=O)NCCCN3CCN(c4cccc(Cl)c4)CC3)cc1CO2 | n | x | x | x | n | x
COc1ccccc1OC(C)C(=O)Nc1c(C(=O)c2ccc(Cl)cc2)oc2ccccc12 (stereo not drawn) | u | x | x | x | n | x
Cc1ccc(NC(=O)c2ccc3c(=O)n4c(nc3c2)CCCCC4)nc1 | x | u | n | n | u | n
CCn1c(Oc2ccc(F)cc2)nc2c1c(=O)n(C)c(=O)n2C | n | n | 8.2µM | n | n | n
COc1cccc(-c2cc(=O)c3ccccc3o2)c1N | 11µM | 2.1µM | x | x | x | 2.3µM
CCOC(=O)c1cccc(NC(=O)c2cc3c(Cl)nc4ccc(C)cc4c3s2)c1 | n | x | x | x | n | x
COc1ccccc1NC(=O)COc1ccc(CO)cc1Cl | n | u | u | 15µM | 6.7µM | u
Cc1ccc(Nc2nc(N)c3ccccc3n2)cc1C | x | 0.5µM | u | u | 0.54µM | 0.5µM
CC(Oc1ccc(Cl)cc1Cl)c1nc(-c2ccc(NC(=O)c3ccccn3)cc2)no1 (stereo not drawn) | u | u | u | u | 9.5µM | 2.8µM
COc1ccc(OC)c2c1C(=O)c1ccccc1C2=O | n | n | n | n | n | n
O=C(Nc1nccc(-c2cccs2)n1)c1cccs1 | u | u | u | u | 19µM | 2.8µM
CCN(CCCNC(=O)c1cc(Nc2ccccc2OC)nc2ccccc12)c1cccc(C)c1 | n | x | x | x | n | x
COc1ccc(C(C#N)=C2C=CC(=NO)C=C2)cc1 | x | n | n | n | 17µM | n
Cn1c(SCC(=O)Nc2nccs2)nnc1-c1ccncc1 | n | n | n | n | n | n
CCOC(=O)c1nnc(-c2ccc(C)cc2)nc1N1CCSCC1 | n | n | u | n | 13µM | n
SMILES | SMN2 splice up | Rab9 prom act | ELG1 DNA repair | ELG1 genotoxic | FLuc counter | NPC1 promoter act
CCCC(=O)Nc1nc(C)c(-c2csc(Nc3ccc(Cl)cc3)n2)s1 | u | n | u | n | u | n
CCN1CCN(C(c2cccc(F)c2)c2c(O)cc(C)n(CCOC)c2=O)CC1 (stereo not drawn) | x | x | x | x | n | x
COc1ccc(CCNC(=O)c2ccc(CS(=O)(=O)c3ccc(Cl)cc3)o2)cc1OC | n | n | u | n | n | n
Cc1ccc2oc(/N=C(\N)NC(=O)C(C)(C)C)nc2c1 | x | n | u | n | 0.0757µM | n
COCCn1c(=S)[nH]c2cc(C(=O)N3CCC(C(N)=O)(N4CCCCC4)CC3)ccc2c1=O | x | n | n | n | n | n
O=C(Nc1nc2nccc(-c3ccccc3)n2n1)c1ccc(F)cc1 | n | n | n | n | n | n
COc1ccc(C(=O)/C=C/Nc2ccc(S(=O)(=O)Nc3ncccn3)cc2)cc1 | n | n | u | n | u | n
COc1cc(/C=N/NC(=O)Cn2nnc3ccccc32)ccc1O | n | n | n | n | n | n
CCOc1cc(CNC(=O)c2ccc(Cn3c(=O)c4cccn4c4cccnc43)cc2)ccc1OC | x | x | x | x | n | x
CC[n+]1ccccc1/C=C1\Sc2ccc(C)cc2N1C | x | n | 2.1µM | n | n | n
COc1ccc(C(c2c(O)cc(C)n(Cc3ccco3)c2=O)N2CCN(c3ccccc3)CC2)cc1 (stereo not drawn) | x | x | x | x | n | x
COc1ccc2c(c1)c1c(c(=O)n(-c3ccccc3C)c(=O)n1CC(=O)NCc1ccc(C)cc1)n2C | x | x | x | x | n | x
Cc1ccc(NC(=O)COc2ccc(Br)cc2CO)cc1 | n | n | u | n | 13.5µM | n
